Screening data as filed in PubChem BioAssay.
A selection: hits, their analogues and other compounds. The true share with any hit is near 2.4%.
D2 antagonist = D2 dopamine receptor (human) antagonism | P14416 | 340,000 tested, 2% active | inhibition, % at 10 µM | HEK293 TREx D2 cells, calcium flux, dopamine EC80; in the data active = inhibition above about 30%; inactive = below that, where a call was filed; also: 0% is about no effect
Target sequence (P14416 whole entry, looked up): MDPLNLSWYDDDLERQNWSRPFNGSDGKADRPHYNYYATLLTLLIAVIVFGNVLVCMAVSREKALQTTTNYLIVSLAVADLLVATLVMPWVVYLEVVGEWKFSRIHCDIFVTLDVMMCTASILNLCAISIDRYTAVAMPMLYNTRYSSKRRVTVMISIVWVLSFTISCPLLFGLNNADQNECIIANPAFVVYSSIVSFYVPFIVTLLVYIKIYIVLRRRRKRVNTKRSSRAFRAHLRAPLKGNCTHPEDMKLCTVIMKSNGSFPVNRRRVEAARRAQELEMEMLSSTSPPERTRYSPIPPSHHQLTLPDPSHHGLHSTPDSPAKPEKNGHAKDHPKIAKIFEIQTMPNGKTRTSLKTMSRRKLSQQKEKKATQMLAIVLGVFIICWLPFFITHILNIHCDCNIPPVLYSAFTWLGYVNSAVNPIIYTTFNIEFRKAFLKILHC
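Overnight-induced (tetracycline, 30 C) HEK293 T-REx cells carrying force-coupled D2 receive a no-wash calcium dye, then compound, then EC80 dopamine at 180 s; signals are read kinetically throughout.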
D2 ag-1 = agonists of human D2 dopamine receptor; 340,000 tested, 0.53% active; AID 485358; activation, % at 2 µM; HEK293 T-REx D2 cells, calcium flux agonist mode;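 active = activation over 3 SD above normal in the single-dose calcium agonist read, cut at about 30% in these data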; also: 0% is about no effect
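Tetracycline-induced HEK293 T-REx cells with force-coupled D2 receptor, plated overnight at 30 C, loaded with no-wash calcium dye. After a 10 s baseline, compound was pin-added and calcium flux read kinetically for 180 s; calcium rises flagged agonists.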
D2 PAM-1 = potentiates the human D2 dopamine receptor allosterically | P14416 | DiscoveRx D2 beta-arrestin cells, luminescence, 90 min; 100% = 57 uM dopamine signal | potentiation, % (concentration not given with the values) | 360,000 tested, 0.23% active | AID 624464; in the data active = potentiation above about 50%; inconclusive = mostly about 30% to 49%
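PathHunter D2 cells, attached overnight at 37 deg C, received compound in DMSO plus dopamine at EC20 (50 nM final) for 90 min at 37 deg C. Beta-arrestin recruitment was read as luminescence after 1 h with detection reagent at ambient temperature.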
D2 ag-2 = activates the human D2 dopamine receptor | P14416 | DiscoveRx PathHunter D2 beta-arrestin, luminescence, 90 min; 100% = 57 uM dopamine signal | activation, % (concentration not given with the values) | 360,000 tested, 0.084% active | AID 624465; in the data active = activation above about 40%; inconclusive = between about 15% and that limit
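Agonist mode: compounds alone added to overnight-plated D2 PathHunter cells for 90 min at 37 C, with 57 uM final dopamine (EC100) defining full response. Beta-arrestin recruitment detected by chemiluminescent reagent, read after 1 h at ambient temperature.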
D2 PAM-2 = positively modulates the human D2 dopamine receptor allosterically. P14416. HEK293 T-REx D2, calcium flux, EC20 dopamine potentiation. potentiation, % at 10 µM. 340,000 tested, 0.34% active;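 active = potentiation over 3 SD above the plate norm, cut at about 30% in these data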; also: 0% is about no effect
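Using a no-wash calcium dye in inducible, force-coupled HEK293 Trex cells expressing D2, we tracked fluorescence each second for 180 s after compound, then for 180 s after EC20 dopamine to detect augmented signalling.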
Active calls of the source: *; ? = inconclusive; . = not tested or not shown; ! = not active in a repeat.

SMILES | D2 antagonist | D2 ag-1 | D2 PAM-1 | D2 ag-2 | D2 PAM-2
Cc1ccc(CN=c2c([N+](=O)[O-])nn(-c3ccc4c(c3)OCCO4)n2O)cc1 | 3 | -1 | 135* | ? | -18
CCc1nc2ccc(C(=O)N(CC)CCN(C)C)cn2c1N(CC)C(=O)NCCc1ccccc1 | . | . | -11 | -2 | .
O=C(c1ccco1)N1CCN(C(c2cccs2)c2nnnn2C2CCCC2)CC1 (stereo not drawn) | 7 | 0 | -8 | 1 | -6
COc1ccc(Br)cc1CN1C(=O)c2ccccc2C1C(=O)NC1CCCCCC1 (stereo not drawn) | . | 0 | . | . | -7
O/C=c1\ccc2cccc3nc(C(F)(F)F)nc1c23 | -20 | 3 | 15 | 4 | -1
Cc1cccc(C)c1NS(=O)(=O)c1ccc2c(c1)C(=O)c1ccccc1C2=O | -2 | 0 | 60* | 11 | 11
CC(C)N1CCN(Cc2ccccc2-c2ccco2)CC1CCO (stereo not drawn) | -12 | -2 | -1 | -1 | 5
CCOC(=O)c1[nH]c(=O)[nH]c1CSc1nc(C)cc(C)n1 | 32* | -1 | -25 | -9 | 13
CC(C)(C)c1ccc2cccc(F)c2n1 | . | . | 1 | -5 | .
CC1CCN(C(=O)CSc2nnc3ccc(-c4cccnc4)nn23)CC1 | 38* | 0 | 16 | -2 | -4
CCCCCn1c(NCc2ccco2)nc2ccccc21 | 34* | -1 | -4 | -2 | -1
CCOC(=O)C1CCN(c2ccccc2CN2CCN(c3ccccc3OCC)CC2)CC1 | 61* | 0 | -24 | -15 | -18
Cc1ccc(NC(=O)CSc2nc(=O)n(CCCN3CCOCC3)c3c2CCCC3)cc1F | 31* | -3 | -32 | -2 | 3
Cc1ccc2nc(N3C(=O)C(O)=C(C(=O)c4ccc(C)o4)C3c3ccco3)sc2c1 (stereo not drawn) | 31* | 0 | -4 | 7 | 17
Cc1ccc(Cl)cc1NC(=O)CN1C(=O)NC(C)(C2CC2)C1=O (stereo not drawn) | . | . | -2 | 1 | .
Cc1cc(C)n2nc(SCC(=O)Nc3cc(Cl)ccc3C)nc2n1 | . | -1 | . | . | -6
COc1ccc(/C=N/N(C(C)=O)c2nc(-c3ccc(C)cc3)cs2)cc1 | -21 | -1 | 18 | -1 | 30*
COCCNCCOc1ccccc1-c1ccccc1 | 8 | -1 | -32 | 4 | 20
CCOC(=O)c1c(-c2ccc(OC)cc2)csc1NC(=O)CNCc1ccco1 | 3 | -1 | -7 | 1 | 1
CSc1ccc(CN2CCCC(CNC(=O)c3ccc(F)cc3)C2)cc1 (stereo not drawn) | 41* | 0 | -18 | 0 | -14
O=c1c2c(nc3cc(-c4ccccc4)[nH]n13)CCC2 | -19 | 0 | -9 | 1 | -4
CC(NC(=O)CN(C)CC(=O)Nc1ccccc1Br)c1ccccc1 (stereo not drawn) | 11 | -1 | -3 | -2 | 15
CN(C)c1ccc(C(=O)N/N=C/c2cc(Br)cc(Br)c2O)cc1 | 32* | 1 | -20 | -5 | -24
O=C(Cc1ccccc1)NCC(=O)N1CCCC1 | 35* | 2 | -6 | -3 | 5
CC(=O)c1ccc2noc(-c3ccc(F)cc3)c2c1 | 34* | 1 | 59* | 6 | 3
SMILES | D2 antagonist | D2 ag-1 | D2 PAM-1 | D2 ag-2 | D2 PAM-2
CC1CC(C)CN(CCCNC(=O)C2CCCN(c3ncnc4c3nc3n4CCCCC3)C2)C1 (stereo not drawn) | 34* | -1 | -18 | 2 | -15
COc1ccc(C(=O)N2CCC2(C)C(=O)O)cc1C(F)(F)F (stereo not drawn) | . | . | -4 | -2 | .
CCOC(=O)c1ccc(NC(=O)CC2Nc3cc(C)c(C)cc3NC2=O)cc1 (stereo not drawn) | . | 1 | . | . | -7
Cc1ccc(N=c2c([N+](=O)[O-])nn(-c3ccccc3)n2O)c(C)c1 | 7 | 1 | 55* | 10 | 10
CC(C)c1nnc(NC(=O)CCC(=O)Nc2ccc3cn[nH]c3c2)s1 | 61* | 0 | -17 | -3 | -8
CC1CCN(C(=S)NC(=O)c2ccco2)CC1 | -9 | -1 | -6 | -1 | 16
CCNC(=O)C1(C)CCCN(C(=O)c2cccnc2Oc2ccccc2)C1 (stereo not drawn) | . | . | -5 | -1 | .
Cc1cc(F)ccc1NC(=O)Cn1cc(S(=O)(=O)NC(C)C)c(S(=O)(=O)NC(C)C)c1 | . | 0 | . | . | 4
N#C/C(=C\c1ccc(-c2ccccc2[N+](=O)[O-])o1)C(=O)Nc1nc(-c2cccs2)cs1 | 32* | 0 | -38 | -9 | 16
CN1CCN(C2=CC3=CC(=C(C#N)C#N)CCC3CC2)CC1 (stereo not drawn) | 49* | 173* | 6 | 4 | 19
CN1CCc2c(n(CC(O)CNCc3ccccc3)c3ccccc23)C1=O (stereo not drawn) | 66* | -1 | -11 | 0 | -20
COc1ccc(S(=O)(=O)N(C)C)cc1NC(=O)COC(=O)Cn1cnc2ccccc2c1=O | 38* | 1 | -2 | 0 | -13
O=C(Cn1nnnc1-c1ccccc1F)Nc1ccc(F)c(F)c1 | . | -1 | . | . | -7
COc1ccc(CN2CCC(=O)N([C@H](CO)c3ccccc3)CC2)cc1 | 52* | 0 | -20 | -2 | -11
CN1CCc2c(sc(/N=C/c3c[nH]c4ccccc34)c2C(N)=O)C1 | 13 | 1 | -17 | -4 | -9
CC1(C)Cc2c(sc3c2C(=O)N(c2ccccc2)C2=NCCN23)CS1 | 17 | -1 | -22 | -5 | 46*
COc1ccc(-c2nc(CN3CCN(C(=O)c4ccco4)CC3)c(C)o2)cc1OC | 12 | 0 | 3 | 1 | 3
O=C(Nc1cccc(Cl)c1)c1nc[nH]c1C(=O)N1CCc2ccccc2C1 | 56* | -1 | -28 | -1 | -26
CCCC12CN3CCN(CC(C3)/C1=N\NC(=O)c1ccc(F)cc1)C2 | 1 | 2 | -9 | 6 | -2
Nc1c(C(=O)c2cccs2)oc2ccccc12 | -10 | 0 | -6 | -2 | -6
CCCC1CCc2c(sc(NC(=O)OCC)c2C#N)C1 (stereo not drawn) | . | -1 | -1 | -2 | 34*
Cc1ccc(S(=O)(=O)CC(=O)c2ccc([N+](=O)[O-])cc2)cc1 | 11 | 1 | 0 | 1 | -3
COc1ccc(OC)c(-c2csc(NC(=O)Cn3[nH]c(=O)c4ccccc4c3=O)n2)c1 | 32* | 4 | -23 | -5 | 0
Cc1ccc2ccc3cc(C(=O)Nc4ccc(C)c(F)c4)nc3c2[nH]1 | . | . | . | . | 4
CC(C)CCN1CCN(Cc2cccc(C(F)(F)F)c2)CC1CCO (stereo not drawn) | 76* | -2 | -17 | 1 | -33
COC(=O)c1ccc(CN2CCCC(CO)(Cc3ccccc3F)C2)cc1 (stereo not drawn) | 84* | -2 | -1 | -1 | -20
Cc1cc(Nc2ccc(O)cc2)ccc1N | 9 | -1 | . | . | 19
